6 compounds from PubChem BioAssay (NCI) can be followed below.

Common to all, as to assay: NCI-60 one-dose screen, 48 h (100 = growth as untreated, 0 = no growth, -100 = all killed)
For one assay, the system named is SK-MEL-2 melanoma. The conditions noted are these: 10 µM unless noted.
A further assay relates to EKVX NSCLC. The conditions noted are these: 10 µM.
Another assay relates to SN12C renal. The conditions noted are these: 10 µM unless noted.
The subject of a further assay is UO-31 renal. The conditions noted are these: 10 µM unless noted.
A further assay concerns TK-10 renal. The conditions noted are these: 10 µM unless noted.
The subject of another assay is ACHN renal. The conditions noted are these: 10 µM unless noted.
The test system of a further assay is CAKI-1 renal. The conditions noted are these: 10 µM unless noted.
The subject of the next assay is A498 renal. The conditions noted are these: 10 µM unless noted.
Another assay relates to CCRF-CEM leukemia. The conditions noted are these: 10 µM.
For the next assay, the system named is MOLT-4 leukemia. The conditions noted are these: 10 µM unless noted.
The subject of another assay is SR leukemia. The conditions noted are these: 10 µM unless noted.
In the next assay the test system is RPMI-8226 leukemia. The conditions noted are these: 10 µM unless noted.
For a further assay, the system named is OVCAR-8 ovarian. The conditions noted are these: 10 µM unless noted.
The subject of a further assay is OVCAR-5 ovarian. The conditions noted are these: 10 µM unless noted.
The next assay concerns SK-OV-3 ovarian. The conditions noted are these: 10 µM unless noted.
A further assay concerns IGROV1 ovarian. The conditions noted are these: 10 µM unless noted.
The next assay deals with OVCAR-3 ovarian. The conditions noted are these: 10 µM unless noted.
The next assay relates to NCI/ADR-RES ovarian. The conditions noted are these: 10 µM unless noted.
For another assay, the system named is OVCAR-4 ovarian. The conditions noted are these: 10 µM unless noted.
The subject of a further assay is HS 578T breast. The conditions noted are these: 10 µM unless noted.

Where “and” joins values, the source holds several entries; their conditions need not be identical. Equal values may be shown once. About 83,000 compounds went through this panel and 20% of them were active in at least one assay; those are over-represented in the sample as a whole.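 Single-concentration screen, 48 h exposure, 96-well plates. Endpoint: percent growth. Below 10 = active.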 Calls of active or inactive are those of the source.

In the case of `CCCCCCCCCCCCCCCCC(C(=O)O)C(O)(CC(=O)O)C(=O)O` (stereo not drawn), the growth in the assay on SK-MEL-2 melanoma is 95.4% (inactive) and -42.9% (active); with EKVX NSCLC, 38.2% (inactive); in the assay with SN12C renal, 110% (inactive) and 17.4% (inactive); in the assay on UO-31 renal it was 98.7% (inactive) and 59.3% (inactive); with TK-10 renal it was 94.1% (inactive) and 34% (inactive); in the assay with ACHN renal, 96.8% (inactive) and 28.4% (inactive). In addition, the growth in the assay with CAKI-1 renal was 103% (inactive) and 74.9% (inactive); in the assay with A498 renal it was 113% (inactive); in the assay on CCRF-CEM leukemia it was 2.43% (active); in the assay on MOLT-4 leukemia, 90.3% (inactive) and 1.35% (active); in the assay on SR leukemia it was 90.8% (inactive) and 1.12% (active); in the assay with RPMI-8226 leukemia, 104% (inactive) and -25.5% (active). The growth in the assay with OVCAR-8 ovarian was 111% (inactive); with OVCAR-5 ovarian, 109% (inactive) and -56.6% (active); in the assay with SK-OV-3 ovarian it was 98.3% (inactive) and 36.1% (inactive); in the assay with IGROV1 ovarian it was 109% (inactive) and -21.4% (active); in the assay with OVCAR-3 ovarian, 111% (inactive) and -3.72% (active); in the assay on NCI/ADR-RES ovarian, 111% (inactive) and 89.7% (inactive).

With `O=CN1CCCCC1`, the growth was 125% (inactive) with SK-MEL-2 melanoma; 94.9% (inactive) in the assay on EKVX NSCLC; 104% (inactive) in the assay on SN12C renal; 97.2% (inactive) in the assay on UO-31 renal; 125% (inactive) in the assay with TK-10 renal; 109% (inactive) in the assay on ACHN renal. In addition, the growth with CAKI-1 renal is 96.9% (inactive); in the assay with A498 renal, 84.1% (inactive); in the assay with CCRF-CEM leukemia, 115% (inactive); in the assay on MOLT-4 leukemia, 121% (inactive); with SR leukemia, 119% (inactive); with RPMI-8226 leukemia, 177% (inactive). In addition, the growth is 117% (inactive) with OVCAR-8 ovarian; 104% (inactive) in the assay with OVCAR-5 ovarian; 113% (inactive) with SK-OV-3 ovarian; 124% (inactive) with IGROV1 ovarian; 112% (inactive) with OVCAR-3 ovarian; 103% (inactive) in the assay on NCI/ADR-RES ovarian.

For `O=C(O)/C=C\C(=O)Nc1cccc2ccccc12`, the growth in the assay with SK-MEL-2 melanoma is 88.2% (inactive) and 130% (inactive); in the assay with EKVX NSCLC, 65.1% (inactive) and 112% (inactive); in the assay on SN12C renal, 97.6% (inactive) and 92.3% (inactive); in the assay on UO-31 renal, 59.7% (inactive) and 72% (inactive); with TK-10 renal, 107% (inactive) and 121% (inactive); in the assay on ACHN renal, 90.5% (inactive) and 99.2% (inactive). For the same compound, the growth is 89.4% (inactive) and 98.7% (inactive) in the assay on CAKI-1 renal; 96.3% (inactive) and 115% (inactive) in the assay with A498 renal; 50.7% (inactive) and 101% (inactive) in the assay on CCRF-CEM leukemia; 77.2% (inactive) and 84.1% (inactive) in the assay on MOLT-4 leukemia; 103% (inactive) and 70.2% (inactive) in the assay on SR leukemia; 102% (inactive) and 105% (inactive) in the assay on OVCAR-8 ovarian. Further, the growth is 100% (inactive) and 104% (inactive) in the assay on OVCAR-5 ovarian; 92.2% (inactive) and 115% (inactive) in the assay with OVCAR-4 ovarian; 74.9% (inactive) and 129% (inactive) with IGROV1 ovarian; 90.1% (inactive) and 113% (inactive) in the assay on OVCAR-3 ovarian; 105% (inactive) and 104% (inactive) with HS 578T breast; 110% (inactive) and 104% (inactive) in the assay on NCI/ADR-RES ovarian.

On to `CN(C)CC1CCCCCC(CN(C)C)C1=O` (stereo not drawn), for which the growth was 106% (inactive) in the assay with SK-MEL-2 melanoma; 111% (inactive) in the assay on EKVX NSCLC; 94.9% (inactive) with SN12C renal; 10.5% (inactive) with UO-31 renal; -22.3% (active) with TK-10 renal; -49.8% (active) in the assay with ACHN renal. Moreover, the growth with CAKI-1 renal is -48.5% (active); in the assay with A498 renal, 117% (inactive); in the assay on CCRF-CEM leukemia, -23.7% (active); with MOLT-4 leukemia it was 20.7% (inactive); with SR leukemia, 5.93% (active); in the assay on OVCAR-8 ovarian it was 80.3% (inactive). For the same compound, the growth with OVCAR-5 ovarian is 146% (inactive); with SK-OV-3 ovarian, 107% (inactive); with IGROV1 ovarian, 34.2% (inactive); in the assay on OVCAR-3 ovarian it was -12.7% (active); in the assay on NCI/ADR-RES ovarian, 88.3% (inactive).

For `O=C1c2c(O)ccc(O)c2C(=O)c2c(NCCNCCO)ccc(NCCNCCO)c21`, the growth in the assay with SK-MEL-2 melanoma was -87.6% (active) and -70.5% (active); with EKVX NSCLC, -17.7% (active) and -29.5% (active); in the assay on SN12C renal, -45.7% (active) and -49.7% (active); with UO-31 renal it was -63.5% (active) and -53.9% (active); with TK-10 renal, -35% (active) and -7% (active); in the assay on ACHN renal, -52.9% (active) and -45.2% (active). The growth in the assay on CAKI-1 renal is -17.2% (active) and -31% (active); in the assay with A498 renal, -80.1% (active); with CCRF-CEM leukemia, -24.9% (active) and -30.9% (active); in the assay with MOLT-4 leukemia, 2.98% (active) and -18.1% (active); in the assay with SR leukemia, -12.7% (active); in the assay on OVCAR-8 ovarian, -41.6% (active). Moreover, the growth with OVCAR-5 ovarian is -15.1% (active) and -78.6% (active); in the assay on IGROV1 ovarian it was -10.4% (active) and -56.7% (active); with OVCAR-3 ovarian it was -50.5% (active) and -31.7% (active); in the assay on HS 578T breast, -22.8% (active); with NCI/ADR-RES ovarian, 39.1% (inactive) and -9.1% (active).

Regarding `Nc1cc(N)c(N)cc1N`, the growth is -62.5% (active) in the assay on SK-MEL-2 melanoma; 57.5% (inactive) with EKVX NSCLC; -69.7% (active) in the assay on SN12C renal; -0.0578% (active) with UO-31 renal; 101% (inactive) in the assay on TK-10 renal; 8.63% (active) in the assay with ACHN renal. Also, the growth in the assay with CAKI-1 renal was 82.5% (inactive); in the assay with A498 renal, 99.8% (inactive); in the assay with CCRF-CEM leukemia, 89.6% (inactive); with MOLT-4 leukemia, 83.2% (inactive); in the assay with SR leukemia, -7.21% (active); in the assay on RPMI-8226 leukemia, 89.7% (inactive). The growth in the assay on OVCAR-8 ovarian is 63.3% (inactive); in the assay with OVCAR-5 ovarian it was -9.01% (active); with OVCAR-4 ovarian it was 25.3% (inactive); in the assay with SK-OV-3 ovarian it was 98.4% (inactive); with IGROV1 ovarian it was 47.6% (inactive); in the assay on OVCAR-3 ovarian, -55.1% (active). Further, the figures for the growth in the assay on HS 578T breast and in the assay with NCI/ADR-RES ovarian were 67.7% (inactive) and 59.6% (inactive), respectively.
